Laboratory results reported in PubChem BioAssay (NCATS).
Records with an inconclusive call do not appear. Where a call stands in place of a potency, no number is given. Activity calls are given as the source filed them. Calls follow the shape of the full dose curve.

experiment: Cytotoxicity counterscreen for inhibitors of SARS-CoV-2 cell entry (AID 1645845); conditions: cell viability (SARS-CoV-2 entry assay cells); series mostly up to 57.1 µM; also: nearly all actives have a fitted effect of over 50% in size
In short: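 Expi293F/hACE2 cells seeded overnight; cpd pin-transferred in DMSO, 1 h preincubation, + media, 48 h 37 C 5% CO2; ATPLite 1step luminescence; normalized to cells and no cells.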
Potency is read from the fitted curve at half-maximal effect.

SMILES | Potency
CCCC(CCC)C(=O)Nc1ccn([C@@H]2O[C@H](CO)[C@@H](O)C2(F)F)c(=O)n1 | inactive
COCCOC(=O)N1CCN(S(=O)(=O)c2cc(F)c(Oc3ccc(Cl)cc3)c(F)c2)C(C(=O)NO)C1 (stereo not given) | 31.6 µM (active)
COC(=O)N(CC(=O)O)Cc1cccc(OCc2nc(-c3ccc(Cl)cc3)oc2C)c1 | inactive
CC(C)(CO)n1cc(C(=O)c2cncc(NC(=O)Cc3ccc(Cl)cn3)c2)c2cnc(N)nc21 | inactive
CCCCCCCCCCCCCCCCOCCCOP(=O)(O)COC(CO)Cn1ccc(N)nc1=O (stereo not given) | inactive
COCC(=O)NC/C=C/c1ccc2ncnc(Nc3ccc(Oc4ccc(C)nc4)c(C)c3)c2c1 | inactive
CN(C)N(C)C(=O)[C@@]1(Cc2ccccc2)CCCN(C(=O)[C@@H](Cc2c[nH]c3ccccc23)NC(=O)C(C)(C)N)C1 | inactive
CCNC(=O)Nc1ccc(Oc2ncnc(N)c2/C=N/OC)cc1Cl | inactive
NC1CCCN(c2c(/C=C3\SC(=O)NC3=O)cccc2-c2ccccc2)C1 (stereo not given) | inactive
C/C=C/C/C=C/CCC(=O)[C@H]1O[C@H]1C(N)=O | inactive
CCCc1cc(C)[nH]c(=O)c1CNC(=O)c1cc(-c2ccc(N3CCN(C(C)C)CC3)nc2)cc2c1cnn2C(C)C | inactive
Cc1cc(C(=O)Nc2cc(Oc3ccc4nc(NC(=O)C5CC5)cn4n3)ccc2C)n(C)n1 | inactive
Nc1cccc2c1CN([C@H]1CCC(=O)NC1=O)C2=O | inactive
Cc1cc(C)cc(Oc2ccc(CNC(=O)[C@H](C)N)cc2C)c1 | inactive
CC(C)Oc1ccc(-c2nn([C@@H](C)c3oc4ccc(F)cc4c(=O)c3-c3cccc(F)c3)c3ncnc(N)c23)cc1F | inactive
O=C(/C=C/N1C[C@H]2C[C@@H]1CN2c1ccccn1)c1ccccc1O | inactive
COc1cc(N2CCN(C)CC2)ccc1Nc1ncc2c(n1)N(C)c1ccccc1C(=O)N2C | inactive
O=c1[nH]nc2c3c(cccc13)NC(CN1Cc3ccccc3C1)=N2 | inactive
O=C(Nc1cnn2ccc(N3CCC[C@@H]3c3cc(F)ccc3F)nc12)N1CC[C@H](O)C1 | inactive
CN1CCN(c2ccc(Nc3ncc4cc(C#N)c(=O)n(C5CCCC5)c4n3)cc2)CC1 | inactive

SMILES | Potency
CC[C@@H]1[C@H](F)C(=O)N[C@@H]1COc1nccc2cc(C(N)=O)c(OC)cc12 | inactive
Nc1nccc(-c2c(-c3ccc(F)cc3)ncn2C2CCN(Cc3ccon3)CC2)n1 | inactive
Cc1[nH]c(/C=C2\C(=O)Nc3ccccc32)c(C)c1CCC(=O)O | inactive
CC(C)C[C@H](CO)Nc1nc(S[C@@H](C)c2ccccc2)nc2nc(N)sc12 | 31.6 µM (active)
C=CC(=O)N1CCC(C2CCNc3c(C(N)=O)c(-c4ccc(Oc5ccccc5)cc4)nn32)CC1 (stereo not given) | inactive
CCN1C(=O)CNc2ncc(-c3ccc(-c4ncn[nH]4)nc3C)nc21 | 22.4 µM (active)
CCCCNc1ncc(-c2ccc(CN3CCOCC3)cn2)c(NC2CCC(O)CC2)n1 (stereo not given) | inactive
COc1cc2c(cc1OC(C)C)[C@H](c1ccc(Cl)cc1)N(c1ccc(N(C)CC3CCC(N4CCN(C)C(=O)C4)CC3)cc1)C(=O)C2 (stereo not given in full) | inactive
CN(C)C/C=C/C(=O)Nc1cc2c(Nc3ccc(F)c(Cl)c3)ncnc2cc1O[C@H]1CCOC1 | inactive
CCOc1cc(C(C)(C)C)ccc1C1=N[C@@](C)(c2ccc(Cl)cc2)[C@@](C)(c2ccc(Cl)cc2)N1C(=O)N1CCN(CC(=O)N2CCOCC2)CC1 | inactive
C=C1C(=O)OC2/C=C(/C)CC/C=C(/C)CCC12 (stereo not given) | inactive
CCCN(CCC)C(=O)C1=Cc2ccc(-c3ccc(C(=O)N4CCCC4)cc3)cc2N=C(N)C1 | inactive
CN1CCN(c2nc(C3=C(c4c[nH]c5ccccc45)C(=O)NC3=O)c3ccccc3n2)CC1 | inactive
COC(=O)N[C@@H](C)CNc1nccc(-c2cn(C(C)C)nc2-c2cc(Cl)cc(NS(C)(=O)=O)c2F)n1 | inactive
CCN1C(=O)N2Cc3cc(OC)cc(OC)c3[C@@H](C)C=C2C12CCN(Cc1cc(C)cc(C)c1)CC2 | inactive
Cn1cc(-c2cc(Oc3cc(F)c(NC(=O)C4(C(=O)Nc5ccccc5)CC4)cc3F)ccn2)cn1 | inactive
COC(=O)[C@H]1[C@@H](O)[C@@]2(O)c3c(OC)cc(O[C@@H]4O[C@@H]([C@@H](O)CO)CO[C@H]4OC)cc3O[C@@]2(c2ccc(OC)cc2)[C@@H]1c1ccccc1 | inactive
C=C1CCC2[C@](C)(CO)C(O)CC[C@]2(C)C1C/C=C1/C(=O)OCC1O (stereo not given in full) | inactive
Cc1[nH]c(/C=C2\C(=O)Nc3ccc(F)cc32)c(C)c1C(=O)NC[C@H](O)CN1CCOCC1 | inactive
Cc1ccc(Nc2cc(N[C@@H]3CCCC[C@@H]3N)nnc2C(N)=O)nc1C | inactive
